Test results from PubChem BioAssay (NCATS).
Results filed as inconclusive are left out. Calls of active or inactive are those of the source. The call rests on the fitted dose curve; in most records, active means well fitted curve in the direction sought with a large enough effect; inconclusive means small, poorly fitted or top-dose-only effect, or another doubt; inactive means no such curve, though single readings can be large; an effect the other way counts as inactive or inconclusive.

Key:
[1] = qHTS of pediatric cancer cell lines to identify multiple opportunities for drug repurposing: Confirmatory screen for SJ-GBM2 cells (AID 1347116); details: SJ-GBM2 glioblastoma cells, viability; further: nearly all actives have a fitted effect of over 60% in size
Procedure, shortened: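 Viability measured as metabolically active cells via CellTiter-Glo luminescence following 48 hours of compound exposure, 11-point dilutions in confirmatory testing. 500-1,000 cells/well plated 5 hours before dosing; controls were DMSO and 2.3 µM bortezomib.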

[2] = qHTS of pediatric cancer cell lines to identify multiple opportunities for drug repurposing: Confirmatory screen for BT-37 cells (AID 1347117); details: BT-37 pediatric cancer cells, viability; further: nearly all actives have a fitted effect of over 55% in size
Procedure, shortened: (§1)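 Cells (500-1,000/well) rested 5 h, then received compounds for 48 h; metabolically active cells were measured by CellTiter-Glo luminescence. Final concentrations spanned up to 46 µM (MIPE, 11-point) or 0.59 nM-46 µM (NPC, 8-point) in primary screens, 11-point in follow-ups.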

[3] = qHTS of pediatric cancer cell lines to identify multiple opportunities for drug repurposing: Confirmatory screen for TC32 cells (AID 1347118); details: TC32 Ewing sarcoma cells viability qHTS;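 further: cells exposed to compound for 48 h before the read; nearly all actives have a fitted effect of over 65% in size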
Procedure, shortened: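 TC32 cells, 500-1,000/well in growth medium, compound-treated 48 h at 37 °C; viability from CellTiter-Glo luminescence. Primary screen: MIPE 11-point (0.78 nM–46 µM final), NPC 8-point (0.59 nM–46 µM final); confirmatory at 11-point dilutions.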

[4] = qHTS of pediatric cancer cell lines to identify multiple opportunities for drug repurposing: Confirmatory screen for MG 63 (6-TG R) cells (AID 1347119); details: MG-63 (6-TG resistant) osteosarcoma viability; further: nearly all actives have a fitted effect of over 55% in size
Procedure, shortened: as §1

[5] = qHTS of pediatric cancer cell lines to identify multiple opportunities for drug repurposing: Confirmatory screen for control Hh wild type fibroblast cells (AID 1347121); details: viability qHTS; further: nearly all actives have a fitted effect of over 70% in size
Procedure, shortened: as §1

[6] = qHTS of pediatric cancer cell lines to identify multiple opportunities for drug repurposing: Confirmatory screen for U-2 OS cells (AID 1347122); details: U-2 OS osteosarcoma cell viability; further: nearly all actives have a fitted effect of over 65% in size
Procedure, shortened: as §1

[7] = qHTS of pediatric cancer cell lines to identify multiple opportunities for drug repurposing: Confirmatory screen for Rh41 cells (AID 1347123); details: Rh41 rhabdomyosarcoma cells, viability/cytotoxicity qHTS;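 further: 48 h compound exposure; nearly all actives have a fitted effect of over 60% in size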
Procedure, shortened: as §1

[8] = qHTS of pediatric cancer cell lines to identify multiple opportunities for drug repurposing: Confirmatory screen for RD cells (AID 1347124); details: RD rhabdomyosarcoma cell viability;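 further: cells exposed to compound for 48 h before viability readout; nearly all actives have a fitted effect of over 65% in size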
Procedure, shortened: as §1

[9] = qHTS of pediatric cancer cell lines to identify multiple opportunities for drug repurposing: Confirmatory screen for Rh18 cells (AID 1347125); details: Rh18 rhabdomyosarcoma cells, viability; further: nearly all actives have a fitted effect of over 55% in size
Procedure, shortened: as §1

[10] = qHTS of pediatric cancer cell lines to identify multiple opportunities for drug repurposing: Confirmatory screen for Rh30 cells (AID 1347126); details: Rh30 rhabdomyosarcoma cell viability; further: nearly all actives have a fitted effect of over 55% in size
Procedure, shortened: as §1

Measured: Potency
Potency means the concentration at half of the fitted maximal effect.

C[CH2][Hg][S]c1ccccc1C(=O)O
active: [1] 7.37 µM | [2] 8.27 µM | [3] 2.93 µM | [4] 5.22 µM | [5] 16.5 µM | [6] 8.27 µM | [7] 1.17 µM | [8] 7.37 µM | [9] 16.5 µM | [10] 4.14 µM
